BAZ2B block – inhibitors of human BAZ2B bromodomain; Potency, µM (top dose mostly 114 µM), without a hit: at the top dose activity change, negative = inhibition, actives largely listed as inhibitors; AlphaScreen BAZ2B-H3K14Ac peptide displacement; 360,000 tested, 4.4% active; note: % is set by controls: 0 for no effect and ±100 for the full control effect; nearly all actives have a fitted effect of over 60% in size
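BAZ2B (50 nM) with biotin-H3(5-23)K14Ac peptide (50 nM) in PBS pH 7.4, 0.01% Tween-20, preformed 30 min, then compound 30 min at room temperature; top concentration 110uM. AlphaScreen streptavidin donor/nickel chelate acceptor beads (10 ug/mL final), 20 min dark, signal read.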
VDR inhibitor – vitamin D3 receptor (human) inhibition; P11473; VDR-SRC2-3 peptide fluorescence polarization, 2 h; Potency, µM, without a hit: max response, negative = inhibition, hits mostly inhibitors; 400,000 tested, 0.93% active; note: % is set by controls: 0 for no effect and ±100 for the full control effect
Target sequence (P11473 whole entry, looked up): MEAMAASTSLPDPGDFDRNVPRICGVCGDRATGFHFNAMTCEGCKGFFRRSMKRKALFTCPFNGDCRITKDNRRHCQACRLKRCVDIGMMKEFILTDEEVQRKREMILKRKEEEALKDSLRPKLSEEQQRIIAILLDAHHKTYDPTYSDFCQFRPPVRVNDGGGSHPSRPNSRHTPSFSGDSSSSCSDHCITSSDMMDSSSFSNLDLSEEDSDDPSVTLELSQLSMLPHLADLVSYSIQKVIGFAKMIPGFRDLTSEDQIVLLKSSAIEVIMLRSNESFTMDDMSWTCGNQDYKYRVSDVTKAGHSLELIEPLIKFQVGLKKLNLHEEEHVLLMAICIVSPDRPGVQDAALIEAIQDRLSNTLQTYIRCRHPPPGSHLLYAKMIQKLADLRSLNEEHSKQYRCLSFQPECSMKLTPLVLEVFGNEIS
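Two reagent solutions held at 4 deg C in the dark were dispensed, compounds pinned at 23 nl, and the mixture incubated 2 h at room temperature. Read-out: fluorescence polarization of VDR–SRC2-3 peptide binding.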
L3MBTL1 block – inhibitors of human L3MBTL1. Potency, µM (titrated, usually from 57.1 µM), for the others: at the top dose activity, negative = inhibition, usual class: inhibitors. 230,000 tested, 0.66% active. AID 485360. AlphaScreen L3MBTL1–H3K9me1 peptide binding; note: % is set by controls: 0 for no effect and ±100 for the full control effect; nearly all actives have a fitted effect of over 60% in size
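Displacement of a biotinylated histone H3(1-15) peptide monomethylated at Lys9 (75 nM) from L3MBTL1 (50 nM) was measured by AlphaScreen after a 30 min room-temperature compound incubation; cefsulodin titration served as intraplate control.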
HP1b binding inh – HP1-beta chromodomain-methylated histone interaction inhibition; P83916; Potency, µM (highest dose often 114 µM), for inactives: at the top dose activity change, negative = inhibition, actives largely listed as inhibitors; 390,000 tested, 0.56% active; AlphaScreen HP1-beta / biotin-H3K9me3 peptide binding; note: nearly all actives have a fitted effect of over 70% in size
Target sequence (P83916 whole entry, looked up): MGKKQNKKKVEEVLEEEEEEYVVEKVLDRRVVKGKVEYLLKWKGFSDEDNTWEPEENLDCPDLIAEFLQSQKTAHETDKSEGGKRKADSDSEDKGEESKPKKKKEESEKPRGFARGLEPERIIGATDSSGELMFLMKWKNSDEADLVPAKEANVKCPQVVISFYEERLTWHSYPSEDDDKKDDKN
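Compound inhibition of the preformed complex between 50 nM HP1-beta and 50 nM biotinylated H3K9me3 peptide was read by AlphaScreen. Buffer was PBS pH 7.4 with 0.01% Tween-20. Incubations ran 30 min at room temperature, with 10 ug/mL donor/acceptor beads.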
PLK1 PBD inh – blocks phosphopeptide binding to human PLK1 polo-box domain; P53350; Plk1 PBD binding of FITC phosphopeptide, fluorescence polarization; Potency, µM, for the others: max response, negative = inhibition, usual class: inhibitors; 360,000 tested, 2.8% active; AID 720504; note: series mostly up to about 57 µM; % is set by controls: 0 for no effect and ±100 for the full control effect; nearly all actives have a fitted effect of over 65% in size
JMJD2A Tudor – blocks the human JMJD2A Tudor domain; O75164; Potency, µM (highest dose often 114 µM), for the others: at the highest dose activity change, negative = inhibition, actives largely listed as inhibitors; 390,000 tested, 4.4% active; AlphaScreen JMJD2A-Tudor / H3K4me3 peptide binding; note: % is set by controls: 0 for no effect and ±100 for the full control effect; nearly all actives have a fitted effect of over 50% in size
TbPYK confirm – confirmation of Trypanosoma brucei pyruvate kinase inhibitors; shares compounds with PLK1 PBD inh; recombinant TbPYK, Kinase-Glo ATP luminescence; Potency, µM (top dose mostly 76.9 µM), for the others: top-dose activity change, negative = inhibition, most hits filed as inhibitors; 890 tested, 67% active; AID 720569; note: % is set by controls: 0 for no effect and ±100 for the full control effect; nearly all actives have a fitted effect of over 70% in size
TbPYK ADP-Glo – inhibits T. brucei pyruvate kinase in orthogonal ADP-Glo assay; shares compounds with PLK1 PBD inh; recombinant TbPYK, ADP-Glo luminescence, 60 min; Potency, µM (top dose mostly 76.9 µM), for inactives: top-dose activity change, negative = inhibition, most hits filed as inhibitors; 890 tested, 62% active; AID 720584; note: % is set by controls: 0 for no effect and ±100 for the full control effect; nearly all actives have a fitted effect of over 75% in size
* = called active by the depositor; ? = inconclusive; . = not tested or not shown; [ ] = another dose, or the depositor's remark. Only some compounds are listed: those with a hit (about 6.9% of all), similar ones and a draw of the others. Calls come from the whole dose curve; as a rule, active = well fitted curve in the direction sought with a large enough effect; inconclusive = small, poorly fitted or top-dose-only effect, or another doubt; inactive = no such curve, though single readings can be large; an effect the other way counts as inactive or inconclusive. Potency is the fitted concentration of half-maximal effect.

SMILES	BAZ2B block	VDR inhibitor	L3MBTL1 block	HP1b binding inh	PLK1 PBD inh	JMJD2A Tudor	TbPYK confirm	TbPYK ADP-Glo
CC(Oc1ccccc1Cl)C(=O)Nc1ccc(S(=O)(=O)N2CCN(C)CC2)cc1 (stereo not drawn)	.	?	.	-16%[57 µM]	19µM*	50µM*	?	?
CCc1ccccc1N1CSC2=C(C#N)C(c3ccccc3F)CC(=O)N2C1 (stereo not drawn)	56µM*	?	-4%	?	19µM*	22µM*	1.1µM*	1.8µM*
COC(=O)c1ccc(CCc2cc(O)c(Br)cc2O)cc1	.	-6%	.	?	?	2.8µM*	32µM*	35µM*
Cc1ccc(S(=O)(=O)NNC(=O)C2CCN(S(=O)(=O)c3ccc(C)cc3)CC2)cc1	?	-1%	4%	5%	-7%	-13%	4%	-3%
CC(=O)Nc1ccc(NC(=O)C/C(C)=N/NC(=O)COc2cc(C)c(Br)cc2Br)cc1	-9%	-2%	.	27%	-6%	-8%	.	.
O=C(NC1(C(F)(F)F)C(=O)Nc2c1c(=O)[nH]c(=O)n2-c1ccccc1)c1ccccc1 (stereo not drawn)	-1%	-14%	.	27%	.	-5%	.	.
O=C1N/C(=C/c2ccc(N3CCOCC3)o2)C(=O)N1c1ccccc1	-27%	45µM*	7%	-20%	49%	?	?	16µM*
O=C(CSCc1ccc(F)cc1)NCc1ccco1	7%	-8%	.	44%	-10%	-17%	.	.
O=C(COc1ccc(Cl)cc1[N+](=O)[O-])N1CCCCCC1	-2%	2%	6%	50%	1%	-23%	.	.
COC(=O)c1ccc2nc(-c3ccco3)c(Cc3ccccc3)n2c1	.	.	.	.	?	.	13µM*	14µM*
C=C1C(=O)C23CCC4C(C)(C(=O)OC)CCCC4(C)C2CCC1(O)C3 (stereo not drawn)	.	?	.	22%	?	-21%	10µM*	14µM*
COCCN=C1NN=C(c2ccc(C)c([N+](=O)[O-])c2)CS1	-29%	?	-6%	12%	27µM*	?	?	?
O=C1CC(c2ccccc2F)c2c(c3ccccc3[nH]c2=O)O1 (stereo not drawn)	-11%	-3%	.	38%	-10%	-36%	.	.
O=C1N(Cc2ccccc2)CC2(Br)COCOC12O (stereo not drawn)	.	?	.	7.1µM*	2.7µM*	3.5µM*	1.1µM*	3.5µM*
CCCC(C)c1nnc(NC(=O)c2cc(C(=O)OC)cc([N+](=O)[O-])c2)s1 (stereo not drawn)	-6%	50µM*	-2%	-59%	6µM*	?	3.5µM*	14µM*
C=CCOc1ccc(/C=C2/C(=O)ON=C2C)cc1OC	-35%	-14%	.	27%	2.4µM*	-13%	13µM*	?
COCCn1c(=NC(=O)c2cc3ccccc3oc2=O)sc2cc(S(N)(=O)=O)ccc21	-6%	-6%	6%	3%	-10%	-27%	.	.
CCN(CC)Cc1cc(O)c(CN(CC)CC)cc1O	18µM*	-3%	3.2µM*	1.4µM*	4.2µM*	0.79µM*	-99%	10µM*
CCC(C)NCCOCCOc1ccc(Cl)c2ccccc12 (stereo not drawn)	?	2%	7%	-1%	-2%	-21%	.	.
C=CCN1CCN(C(c2ccccc2)c2nnnn2CCC(C)C)CC1 (stereo not drawn)	?	?	10%	51%	2.7µM*	3.2µM*	4%	-4%
Cc1ccc(S(=O)(=O)NNc2ccccc2)c(C)c1	56µM*	?	7%	-58%	21µM*	5µM*	16µM*	?
CC[n+]1c(/C=C/Nc2ccccc2)sc2ccccc21	-6%	21%	6%	19%	-14%	-18%	.	.
CSCc1ccc(C(=O)NCC(c2cccs2)N2CCOCC2)cc1 (stereo not drawn)	-2%	2%	-1%	4%	-12%	-20%	.	.
CCOc1ccc(CNC(=O)c2ccc3nc(Cc4ccc(OC)cc4)oc3c2)cc1OC	-18%	0%	.	8%[57 µM]	.	?	.	.
COC(=O)C[C@@H]1OC[C@H](Cc2ccccc2)N1S(=O)(=O)c1ccc(C)cc1	.	.	.	.	-6%	.	.	.
SMILES	BAZ2B block	VDR inhibitor	L3MBTL1 block	HP1b binding inh	PLK1 PBD inh	JMJD2A Tudor	TbPYK confirm	TbPYK ADP-Glo
O=C1C=CC2=C3c4cc(O)c(O)cc4CC3(O)COC2=C1O (stereo not drawn)	.	?	.	?	27µM*	3.2µM*	7.1µM*	4µM*
COc1ccc(C(=O)N/N=C/c2ccc(N3CCOCC3)o2)cc1OC	-28%	?	.	-7%	-14%	-36%	-7%	?
CC(C)c1cc2c(c(O)c1O)[C@@]13CCCC(C)(C)C1CC2OC3=O (stereo partly drawn)	-38%	?	.	?	6.7µM*	40µM*	1.8µM*	3.5µM*
COC(=O)c1c(NC(=O)CCCC(=O)O)sc(C)c1C	-1%	-13%	0%	30%	-14%	-12%	.	.
COc1ccccc1N(Cc1cc(=O)[nH]c2ccccc12)C(=O)c1ccc([N+](=O)[O-])cc1	-16%	-27%	22%	-1%	-2%	-18%	.	.
CCCCCC(=O)NNC(=S)NC(=O)c1cccc([N+](=O)[O-])c1	-33%	?	-4%	-18%	15µM*	35µM*	11µM*	14µM*
CCSC1=N/C(=C\c2ccc(C)s2)C(=O)S1	-30%	-6%	-3%	25%	-6%	-5%	.	.
CC(C(=O)Nc1ccccc1)n1nnc2sc3c(c2c1=O)CCCC3 (stereo not drawn)	-16%	8%	.	2%	.	-31%	.	.
Nc1c2ccccc2nc2ccccc12	3%	2%	4%	84%	-3%	1%	.	.
[O-]C(=C(C(=S)Nc1cccc2ccccc12)[n+]1ccccc1)c1ccc2c(c1)OCCO2	.	-3%	.	?	?	?	.	.
N#CCC(=O)Nc1ccc(C(=O)NCc2ccccn2)cc1	-2%	3%	-15%	26%	-2%	-6%	.	.
Cc1ccc(Cl)cc1N1CCN(C2(c3ccccc3)C(=O)c3ccccc3C2=O)CC1	?	-10%	.	-4%	.	?	.	.
C[C@H](CO)N1C[C@H](C)[C@@H](CN(C)Cc2ccncc2)Oc2ccc(NC(=O)Cn3cnnn3)cc2C1=O	.	2%	2%	71%	-23%	-14%	.	.
Nn1cnnc1N/N=C/c1ccc(Cl)c([N+](=O)[O-])c1	-28%	?	-18%	35%	-22%	?	.	.
COc1ccc(C2Nc3ccc(NC(C)=O)cc3C(=O)N2Cc2cccc(Cl)c2)cc1COc1ccc(NC(C)=O)cc1 (stereo not drawn)	.	-15%	.	12%	.	?	.	.
